Screening data from PubChem BioAssay.
Shown are actives, neighbours in structure and some others; about 0.59% of the full set was active somewhere.
Rango release inh – inhibition of RanGTP-driven Rango-importin beta dissociation; actives 0.071% (n = 340,000); Biochemical FRET Rango-importin beta, RanGTP-induced dissociation; AID 540253; Potency, µM (top dose mostly 46.1 µM); O95149+P62826; note: nearly all actives have a fitted effect of over 45% in size
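Quantitative HTS using a FRET biosensor: 0.1 uM Rango, 0.25 uM importin beta, 0.6 uM Ran, 2 mM GTP, 0.2 uM RCC1 final, PBS with DTT, Tween-20 and BSA. Post-read taken 45 min after Ran addition.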
A-T KAP1 phos – candidate therapy for ataxia-telangiectasia. F2112 A-T fibroblasts, KAP-1 phosphorylation AlphaLISA; neocarzinostatin DNA damage 30 min before lysis. actives 0.19% (n = 320,000). Potency, µM (series often up to 57.5 µM), actives largely listed as activators. AID 485349; active = well fitted activation curve with a large enough effect; inconclusive = small, poorly fitted or top-dose-only effect; inactive = no such curve, though single readings can be large or run the other way; note: nearly all actives have a fitted effect of over 45% in size
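ATM-like activity read as KAP-1 phosphorylation via AlphaLISA donor/acceptor antibody pairs after lysis and 6 hr at 25C. Cells were ATM-null patient fibroblasts (F2112, hTERT), dosed 60 min, then exposed to the DSB inducer NCS for 30 min.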
IL2 activator – activators of IL-2; IL-2 activation reporter assay, cell-based qHTS; stimulated with anti-CD3/CD4/CD28 beads; in transgenic mouse T cells; actives 0.065% (n = 360,000); activation, % (series mostly up to about 46 µM); in the data active = activation above about 50%; inconclusive = mostly about 30% to 49%
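Unstimulated transgenic mouse T cells; 60-min compound exposure; bead-based TCR/CD4/CD28 stimulation; 18 h culture, 37 degrees C; dual fluorescence (EGFP, DsRed) plate cytometry.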
Rango-impB inh – prevents formation of the Rango-importin beta complex. Q14974. Rango CFP/YFP FRET sensor + importin beta, 45 min. Potency, µM (top dose mostly 92.2 µM). actives 0.031% (n = 340,000); note: nearly all actives have a fitted effect of over 15% in size
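FRET biosensor (snurportin 1 IBB flanked by EYFP and cerulean), 50 nM, with compound 5 min, then 0.125 microM importin beta in PBS, 1 mM DTT, 0.02% Tween-20, 0.1% BSA. CFP/YFP ratio read after 45 min at room temperature; pre-read flags interference.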
PKM2 act – PKM2 (human) enzyme activation; AID 1631; actives 0.34% (n = 260,000); P14618; Potency, µM (highest dose often 57.5 µM), actives largely listed as activators; purified PKM2, Kinase-Glo ATP luminescence, activation; response scale: 0% is enzyme alone, no compound; active = well fitted activation curve with a large enough effect; inconclusive = small, poorly fitted or top-dose-only effect; inactive = no such curve, though single readings can be large or run the other way; note: nearly all actives have a fitted effect of over 55% in size
Target sequence (P14618 whole entry, looked up): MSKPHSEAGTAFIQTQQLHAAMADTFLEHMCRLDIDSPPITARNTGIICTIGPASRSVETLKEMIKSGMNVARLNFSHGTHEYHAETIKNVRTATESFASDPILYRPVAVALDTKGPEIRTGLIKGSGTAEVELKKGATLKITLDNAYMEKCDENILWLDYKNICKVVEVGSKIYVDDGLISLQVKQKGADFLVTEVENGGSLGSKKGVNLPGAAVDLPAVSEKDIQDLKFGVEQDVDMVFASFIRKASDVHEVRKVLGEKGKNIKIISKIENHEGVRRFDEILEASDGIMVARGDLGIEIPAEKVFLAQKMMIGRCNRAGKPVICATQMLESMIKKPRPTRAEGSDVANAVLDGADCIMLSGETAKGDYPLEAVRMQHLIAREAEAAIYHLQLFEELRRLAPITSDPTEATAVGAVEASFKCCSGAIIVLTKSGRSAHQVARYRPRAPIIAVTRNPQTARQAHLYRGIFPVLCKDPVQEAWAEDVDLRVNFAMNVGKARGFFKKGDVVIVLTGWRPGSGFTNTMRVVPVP
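Kinase-Glo luminescence reports ATP generated from ADP (0.1 mM) and PEP (0.5 mM) by purified hPK-M2 after 1 h at room temperature, pH 7.2 imidazole buffer; intermediate enzyme activity allows detecting inhibitors and activators.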
Large screens that a line does not name were inactive. Unless noted, calls come from the whole dose curve.

COC1C(CO)OC(n2c3c(Cl)cccc3c3c4c(c5c6cccc(Cl)c6[nH]c5c32)C(=O)NC4=O)C(O)C1O (stereo unspecified)	Rango release inh inconclusive, IL2 activator 61.7, Rango-impB inh inconclusive (no result: A-T KAP1 phos, PKM2 act)
O=c1c2ccccc2nc(SCc2ccccc2)n1CC1CCCO1 (stereo unspecified)	A-T KAP1 phos 14.1µM
C/C(N)=C(/C#N)C(=O)CSc1ccc2c(c1)OCCO2	PKM2 act 14.1µM
COc1ccc(C)cc1Nc1n[n+](-c2ccccc2)c(-c2cc([N+](=O)[O-])cc(OC)c2O)s1	IL2 activator 179.9
Cc1occc1-c1nnc(SCCCC(=O)c2ccc(F)cc2)n1C	PKM2 act 25.1µM
Cc1nnc(NC(=O)C2CC(=O)N(Cc3ccccc3)C2)s1 (stereo unspecified)	none
CC(C)N(C(=O)Nc1ccc2nsnc2c1)C(C)C	Rango release inh inconclusive, A-T KAP1 phos 31.6µM, Rango-impB inh inconclusive
Clc1ccccc1CONc1ncnc2nonc12	PKM2 act 15.8µM
CN(C)/C(Cn1cncn1)=C1/N=C(c2c(F)cccc2F)OC1=O	PKM2 act 25.1µM
CCN(CC)C(=O)Cn1c(=O)n(C)c2ccccc21	none
Cc1occc1-c1nnc(SCC(=O)N2CCOCC2)n1CC(C)C	none (no result: A-T KAP1 phos)
O=C(NC1CCCCC1)c1[nH]c(C(F)(F)F)nc1-c1ccccc1	none (no result: Rango release inh, A-T KAP1 phos, Rango-impB inh, PKM2 act)
Cn1ccc2cc(-c3ccc4ncnc(NCc5cccc(F)c5)c4c3)ccc21	none (no result: Rango release inh, IL2 activator, Rango-impB inh, PKM2 act)
c1ccc(CCc2nc(-c3cccnc3)no2)cc1	none
CNc1sc(C(=O)c2cccs2)c(N)c1-c1nc2ccccc2s1	Rango release inh 10.3µM, Rango-impB inh inconclusive, PKM2 act inconclusive
O=C(C1CC1)N1N=C(c2ccccc2)CC1(O)C(F)(F)C(F)(F)F (stereo unspecified)	none
COc1ccc(S(=O)(=O)N2CCc3ccccc32)cc1C(=O)Nc1ccc(C(N)=O)cc1	none (no result: PKM2 act)
Cc1ccc(C2C=CC(C#N)=CN2Cc2ccccc2)cc1 (stereo unspecified)	none (no result: Rango release inh, A-T KAP1 phos, Rango-impB inh, PKM2 act)
CC(C)c1ccc(/C=C(\c2nc3ccccc3[nH]2)S(=O)(=O)c2ccccc2)cc1	none
C[n+]1ccc2[nH]c3ccccc3c2c1	none (no result: Rango release inh, A-T KAP1 phos, Rango-impB inh, PKM2 act)
COc1ccc(C)cc1Nc1n[n+](-c2ccccc2)c(-c2ccc(NC(C)=O)cc2)s1	none
COC(=O)C1=NN(c2ccccc2OC)C2C(=O)N(c3ccccc3OC)C(=O)C12 (stereo unspecified)	Rango-impB inh inconclusive
O=C(CCc1ccc(O)cc1)c1c(O)cc(O)cc1O	A-T KAP1 phos 28.2µM
O=C(Nc1nnc(SCc2ccc(F)cc2)s1)C1CC(=O)N(Cc2ccccc2)C1 (stereo unspecified)	PKM2 act 12.6µM
CC(C)n1cc(/C=C/c2cc[n+](C)cc2)c2ccccc21	Rango release inh inconclusive, IL2 activator 294.7, Rango-impB inh inconclusive
C[C@@H]1C[C@@H]2OC(=O)[C@]3(C)[C@H]2[C@@H](OC3(C)O)[C@]2(C)C(=O)C=C[C@H]12 (stereo partly specified)	A-T KAP1 phos 39.8µM
COc1ccccc1-c1c(C#N)c(N)nc2c1CCc1ccccc1-2	A-T KAP1 phos 22.4µM
Cc1ccccc1/C=C/c1cc[n+](C)cc1	none
Cc1ccc(S(=O)(=O)N[C@H](C(=O)NC2CCC(C)CC2)C(C)C)cc1 (stereo partly specified)	none (no result: PKM2 act)
CCn1cc(/C=C/c2cc[n+](C)cc2)c2ccccc21	Rango release inh inconclusive, A-T KAP1 phos 3.16µM, IL2 activator 112.9 (no result: PKM2 act)
CCOC(=O)C1=C(O)C(=O)N(Cc2ccccc2)C1	A-T KAP1 phos 1.12µM (no result: PKM2 act)
C=CCn1cc(/C=C/c2cc[n+](C)cc2)c2ccccc21	Rango release inh inconclusive, IL2 activator 457.4, Rango-impB inh inconclusive
C=CCn1c(SCC(C)=O)nc2scc(-c3ccco3)c2c1=O	none (no result: PKM2 act)
O=S(=O)(/C(=C/c1ccc(C(F)(F)F)cc1)c1nc2ccccc2[nH]1)c1ccccc1	A-T KAP1 phos 31.6µM
Cn1c(SCCCC(=O)c2ccc(F)cc2)nnc1-c1ccncc1	none
COc1ccc(OC2(C)CCN(Cc3ccccc3OC(F)F)C2)cc1 (stereo unspecified)	none (no result: Rango release inh, A-T KAP1 phos, Rango-impB inh, PKM2 act)
C=CCn1c(SCC(=O)N2CCOCC2)nc2scc(-c3ccco3)c2c1=O	PKM2 act 14.1µM
CCNC(=O)C1CCCN(C(=O)c2cc(OC)c(OC)c(OC)c2)CC1 (stereo unspecified)	none (no result: Rango release inh, A-T KAP1 phos, Rango-impB inh, PKM2 act)
COc1cc(OC)c(OC)cc1/C=C1/Cc2ccccc2C1=O	Rango release inh inconclusive, IL2 activator 126.2, Rango-impB inh inconclusive (no result: PKM2 act)
COCCNc1nc(C)nc2c1nc(-c1ccccc1)n2CCCN1CCCCC1C (stereo unspecified)	none (no result: Rango release inh, A-T KAP1 phos, IL2 activator, Rango-impB inh)
COC(=O)C1=NN(c2cccc3ccccc23)C2C(=O)N(c3ccccc3OC)C(=O)C12 (stereo unspecified)	Rango release inh 11.6µM, Rango-impB inh inconclusive
COc1ccc(NC(=O)COc2cccc3c2CCN(Cc2cccnc2)C3=O)c(OC)c1	none
O=C1CCCCCCC(=O)[C@H](O)C[C@H](c2ccccc2)O1	none (no result: Rango release inh, A-T KAP1 phos, Rango-impB inh, PKM2 act)
CC1(C)CC(=O)C2=C(C1)OC1=C(C(=O)CC(C)(C)C1)C2c1ccccc1Cl	none (no result: Rango release inh, A-T KAP1 phos, Rango-impB inh, PKM2 act)
CC1=C2CCCC[C@@]23C2C(=O)N(C)C(=O)[C@@H]2ON3OC1 (stereo partly specified)	none (no result: Rango release inh, A-T KAP1 phos, Rango-impB inh, PKM2 act)
Cc1nc(N2CCOCC2)c2nc(-c3ccccc3)n(CCN(C)C)c2n1	none (no result: Rango release inh, A-T KAP1 phos, IL2 activator, Rango-impB inh)
O=c1c(/C=N/Nc2ccccc2)c(Sc2nnnn2-c2ccccc2)nc2ccccn12	Rango release inh inconclusive, IL2 activator 90.2, Rango-impB inh inconclusive
C/C(N)=C(/C#N)C(=O)COC(=O)CSc1ccc2ccccc2c1	none (no result: A-T KAP1 phos)
C=CCn1c(C)c(/C=C/c2cc[n+](C)cc2)c2ccccc21	Rango release inh inconclusive, IL2 activator 122.4, Rango-impB inh inconclusive
Cc1occc1-c1nnc(SCC(=O)N2CCOCC2)n1Cc1ccco1	PKM2 act 25.1µM
CSc1c(C#N)c(N)nc2sc(C(=O)c3ccccc3)c(N)c12	IL2 activator 275.0, Rango-impB inh inconclusive
COc1ccc(OCC(=O)NNC(=O)c2ccccc2OCc2c(C)noc2C)cc1	none (no result: PKM2 act)
Cc1[nH]c2ccccc2c1/C=C/c1cc[n+](C)cc1	Rango release inh inconclusive, IL2 activator 192.4, Rango-impB inh inconclusive
COc1ccccc1C=C1CCc2ccccc2C1=O	none (no result: Rango release inh, A-T KAP1 phos, Rango-impB inh, PKM2 act)
COCCNS(=O)(=O)c1ccc2c(c1)C(=NO)c1cc(S(=O)(=O)NCCOC)ccc1-2	PKM2 act 10µM
COC(=O)C[C@@H]1CC[C@@H](NC(=O)C2CCC2)[C@@H](CO)O1	none (no result: Rango release inh, A-T KAP1 phos, Rango-impB inh, PKM2 act)
c1ccc(CCc2ccccc2-c2nc(-c3cccnc3)no2)cc1	A-T KAP1 phos 39.8µM
COCCNS(=O)(=O)c1ccc2c(c1)Cc1cc(S(=O)(=O)NCCOC)ccc1-2	none
